From PubChem BioAssay AID800 (PCMD, 2007)
Out of some 220,000 compounds screened, about 650 (0.3%) were called active. Only a selection was taken, and actives are over-represented in it overall. Values without a mark were called inactive. Cut-off read from the data, not from the text of the source: active = inhibition above about 40%; inactive = the rest.

target: Coagulation factor XII (Homo sapiens) (UniProt P00748); assay: coagulation factor XIIa activity inhibition – biochemical, 1536-well, primary screen (AID 800); conditions: purified FXIIa, Boc-QGR-AMC fluorogenic substrate, 2 h; at 5 µM; stronger effect = higher value;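 note: 0% = enzyme with no compound and 100% = blank without enzyme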
Sequence (P00748 20-372 limits assumed): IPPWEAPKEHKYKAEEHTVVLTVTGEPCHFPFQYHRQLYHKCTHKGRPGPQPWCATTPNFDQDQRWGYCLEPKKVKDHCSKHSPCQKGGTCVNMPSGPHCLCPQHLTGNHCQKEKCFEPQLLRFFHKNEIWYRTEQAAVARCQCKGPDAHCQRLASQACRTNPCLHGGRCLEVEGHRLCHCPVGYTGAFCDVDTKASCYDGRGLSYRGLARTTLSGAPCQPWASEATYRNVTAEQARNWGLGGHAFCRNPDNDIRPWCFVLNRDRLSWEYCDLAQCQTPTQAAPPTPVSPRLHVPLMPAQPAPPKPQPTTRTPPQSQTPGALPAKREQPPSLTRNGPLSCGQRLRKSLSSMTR
Sequence (P00748 373-615 limits assumed): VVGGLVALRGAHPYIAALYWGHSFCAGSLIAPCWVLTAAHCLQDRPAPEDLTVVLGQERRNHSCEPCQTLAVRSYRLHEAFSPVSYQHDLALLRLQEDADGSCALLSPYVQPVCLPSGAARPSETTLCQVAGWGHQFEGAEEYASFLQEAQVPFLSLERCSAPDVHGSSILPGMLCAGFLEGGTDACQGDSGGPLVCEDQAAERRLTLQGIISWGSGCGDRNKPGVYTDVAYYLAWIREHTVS

Row | SMILES | inhibition
1 | Cc1cccc(NC(=O)c2nc[nH]c2C(=O)NCC(=O)OCc2ccccc2)c1 | 7.76%
2 | O=C(CS(=O)(=O)c1cn(Cc2ccc(Cl)cc2)c2ccccc12)N1CCOCC1 | 45.4% (active)
3 | CC1Cc2ccccc2N1CC(=O)Nc1ccc(S(N)(=O)=O)cc1 (centres undefined) | 7.97%
4 | CCOC(=O)NNc1cc(C(F)(F)F)ccn1 | 9.46%
5 | C=CCC1(C#N)C(=S)NC(C)=C(C(=O)OCC)C1c1ccccc1 (centres undefined) | 6.96%
6 | COC(=O)CSc1ncnc2c1cnn2-c1ccc(C)cc1C | 5.55%
7 | CCc1nnc(NC(=O)CCN(c2ccc(C)cc2)S(=O)(=O)c2ccccc2)s1 | 49.2% (active)
8 | COc1cccc(Nc2nnc(SCC(=O)N3CC(=O)Nc4ccccc43)s2)c1 | 5.5%
9 | Nc1nnc(SCC(=O)NC2CCCc3ccccc32)s1 (centres undefined) | -2.74%
10 | COP1(=O)C[C@@H](O)[C@@H](O)[C@@H](COCc2ccccc2)O1 (some centres undefined) | 5.94%
11 | Cc1ccc(S(=O)(=O)N2CCN(C(=O)COC(=O)c3c(C)noc3C)CC2)c(C)c1 | 7.88%
12 | Cc1ccc(-n2ncc3c(=O)[nH]cnc32)c(C)c1 | 54% (active)
13 | CCN(CC)C(=O)CC(c1ccc2c(c1)OCO2)c1c(OC)cc(OC)c2c(-c3ccccc3)cc(=O)oc12 (centres undefined) | -2.49%
14 | COc1ccccc1-c1c(C#N)c(N)nc2c1CCC2 | -2.02%
15 | CCOc1ccc(C2c3[nH]c4ccccc4c3CCN2Cc2cccn2-c2ncccn2)cc1 (centres undefined) | 4.53%
16 | CCOC(=O)C(=CNNc1ccsc1C(=O)OC)C(=O)OCC | 8.52%
17 | O=C(COc1ccc(Cl)cc1[N+](=O)[O-])N1CCCCC1 | 2.91%
18 | CC(C)(C)C(=O)Nc1c(Br)c(C2CC2)nn1-c1ccccc1 | 6.88%
19 | Cc1cccc(NC(=O)c2ccc3ccccc3n2)n1 | 16%
20 | CC(C)(C)NC(=O)/C(=C/c1cccnc1)NC(=O)c1ccco1 | 15.3%
21 | Cc1ccc(NNC(=O)c2cccs2)cc1Cl | 8.48%
22 | CCOc1c(Nc2cccc(Cl)c2)c(=O)c1=O | 8.16%

Row | SMILES | inhibition
23 | CN(c1ccc(OCC(=O)NC2=NCCS2)cc1)S(=O)(=O)c1ccc(F)cc1 | 7.4%
24 | Cc1nc(N)[nH]c(=O)c1Oc1cccc(C(F)(F)F)c1 | 3.61%
25 | CCOC(=O)c1c(N)sc2c1CCCC2=O | 5.97%
26 | CC1CC(C)(C)n2c(O)c(N=NC(N)=S)c3cccc1c32 (centres undefined) | 30.2%
27 | NC(=O)C1=C[C@@H](c2csc3ccccc23)C[C@@H](OCc2ccc(CO)cc2)O1 | 5.57%
28 | O=C1NNC(c2ccccc2)=N/C1=C\c1ccc(Cl)cc1 | 0.78%
29 | CN(C)S(=O)(=O)c1ccc(NC(=O)COC(=O)Cn2[nH]c(=O)c3ccccc3c2=O)cc1 | -3.32%
30 | O=[N+]([O-])c1cc([N+](=O)[O-])c2cccnc2c1O | 3.18%
31 | CCc1nnc(NC(=O)CCC(=O)O)s1 | 13.2%
32 | Cc1ccccc1Nc1c(-c2ccccc2)nc2ncccn12 | 5.54%
33 | COCCN(C(=S)Nc1cccc(Cl)c1C)C(C)c1ccco1 (centres undefined) | 6.59%
34 | CC(C)C(=O)N1CCC2(CC1)Oc1ccc(F)cc1C(=O)C21CC(c2ccccc2)=NO1 (centres undefined) | 8.49%
35 | Cc1ccc(S(=O)(=O)NC(=O)N2CCCN(Cc3ccc(F)cc3)CC2)cc1 | 3.56%
36 | CCOC(=O)CC1C(=O)NCCN1c1nc2c(C)cccn2c(=O)c1/C=C1\SC(=S)N(C(C)CC)C1=O (centres undefined) | 14%
37 | Cn1c(S(=O)(=O)O)nc2ccccc21 | -0.32%
38 | COc1ccc(CCNC(=O)CCn2c(=O)c3ccccc3n(CC(=O)NCC3CCCO3)c2=O)cc1OC (centres undefined) | 40% (active)
39 | CCOC(=O)c1nnn2c1nc(N1CCN(c3ccccc3)CC1)c1ccccc12 | 5.24%
40 | c1ccc(-n2cccc2)c(N2CCCCC2)c1 | 46.9% (active)
41 | O=C(Nc1ccc(F)cc1)c1cc2c(s1)CCCC2 | 8.77%
42 | Cc1nc(C(=O)NCc2ccccc2)sc1C1(C)CC(c2cccnc2)=NO1 (centres undefined) | 6.55%
43 | O=[N+]([O-])c1cc(Cl)cc(/C=N/NC(=S)Nc2cc(S(=O)(=O)N3CCOCC3)ccc2Cl)c1O | 6.23%
44 | CC(=O)c1ccc(NC(=O)C2CC(=O)Nc3nc4ccccc4n32)cc1 (centres undefined) | 8.34%

Row | SMILES | inhibition
45 | FC(F)(F)c1ccnc(Oc2ccc(C3=NCCS3)cc2)c1 | 9.29%
46 | C/C=N/N(c1ccccc1)c1ccccc1 | 4.81%
47 | O=C(c1ccc(Cl)cc1)N1N=C(c2ccccn2)CC1(O)C(F)(F)F (centres undefined) | 8.52%
48 | Cc1ccc(SCc2c(C(=O)N/N=C/C3CC=CCC3)nnn2-c2nonc2N)cc1 (centres undefined) | 9.39%
49 | O=[N+]([O-])c1ccc2nc(-c3ccccn3)[nH]c2c1 | 5.76%
50 | CC(C)(C)c1cc(C(=O)N/N=C/c2ccc([N+](=O)[O-])s2)n[nH]1 | 7.22%
51 | CCCCC1=CC2=CC(=O)C(C)(OC(=O)CC)C(=O)C2=CN1CCCOC(C)C (centres undefined) | 7.98%
52 | CCCCN1Cc2c(nc3cc(-c4ccccc4)[nH]n3c2=O)C1=O | -5.1%
53 | CSc1nc(C)nc(C2CC2)c1C#N | 1.66%
54 | COC(=O)c1ccc(Oc2nc(Nc3ccc(F)cc3)nc(N3CCCC3)n2)cc1 | -2.89%
55 | CCc1cccc(CC)c1NC(=S)Nc1ccc2cn[nH]c2c1 | 10%
56 | CN=C1C=C/C(=N/N=c2\ccn(O)cc2C)C=C1C | 12.1%
57 | S=c1[nH]nc(-c2cc(-c3ccsc3)n[nH]2)n1-c1ccccc1 | 4.05%
58 | Cc1ccccc1NC(=O)Nc1ccccc1N1CCCCC1 | 5.71%
59 | CC(C)(C)C(=O)NNC(=O)c1ccc(Oc2cc(Cl)cc(Cl)c2)o1 | 8.39%
60 | O=c1c2ccccc2cnn1Cc1n[nH]c(=S)n1-c1ccccc1F | 4.28%
61 | COc1ccc(OCC(=O)N2CCN(C(=O)c3cccs3)CC2)cc1 | 0.82%
62 | CCOC(=O)c1cn(CC)c2cc(F)c(F)cc2c1=O | 4.45%
63 | S=c1[nH]c2ccccc2c2ccccc12 | 2.88%
64 | CCOC(=O)COc1nc(C)cc(C(F)(F)F)c1C#N | -0.55%
